≈ marks a conversion by molar mass, not a printed value. Screen size: about 1,100 compounds; about 170 (15%) were called active. No rule for the calls is given here. These entries were drawn from the full list.

A short description of the assay: Mycobacterium tuberculosis H37Rv growth inhibition, confirmatory dose response, cytotoxicity (AID 1332).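 As to CC50: Vero cells exposed to compounds for 72 hours.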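 As to IC50: bacteria incubated 7 days before adding Alamar blue readout reagent.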 The settings on record: M. tuberculosis H37Rv growth inhibition; CC50: measured here: Vero cell cytotoxicity; IC50: measured here: IC50 H37Rv replicates.
Take `O=C(O)C1(O)C[C@H](O)C(O)[C@@H](O)C1` (stereo partly specified): the IC50 (usually the concentration that inhibits the measured activity by half) was above 20 µg/mL and the result was inactive.

Regarding `CN1CCC(=C2c3ccccc3CCc3sccc32)CC1`, the CC50 (commonly the concentration at which the toxic effect on the cells reaches its halfway point) is above 6 µg/mL, the IC50 is above 20 µg/mL and the molecule was called inactive.

Regarding `CO[C@H]1C[C@H](O[C@H]2[C@H](C)[C@@H](O[C@@H]3O[C@H](C)C[C@H](N(C)C)[C@H]3O)[C@@H](C)C[C@@]3(CO3)C(=O)[C@H](C)[C@@H](O)[C@@H](C)[C@@H](C)OC(=O)[C@@H]2C)O[C@@H](C)[C@@H]1O`, the IC50 was above 20 µg/mL and the molecule was called inactive.

As for `CC(C(=O)O)c1ccc(C(=O)c2ccccc2)s1` (stereo unspecified), the IC50 was above 20 µg/mL and the result was inactive.

As to `O=C(O)c1cccnc1`, the IC50 was above 20 µg/mL and the outcome was inactive.

Take `C[C@H]1O[C@@H](OC2CC[C@]3(C=O)[C@H]4CC[C@]5(C)[C@@H](C6=CC(=O)OC6)CC[C@]5(O)[C@@H]4CC[C@]3(O)C2)C[C@H](O)[C@@H]1O` (stereo partly specified): the CC50 came out at 2.54 µg/mL (≈ 4.75 µM), the IC50 is above 20 µg/mL and the molecule was classed as inactive.

As for `CCC(c1ccc(O)cc1)C(CC)c1ccc(O)cc1` (stereo unspecified), the IC50 is above 20 µg/mL and the result was inactive.

For `Fc1ccc([C@@H]2CCNC[C@H]2COc2ccc3c(c2)OCO3)cc1`, the CC50 is 4.88 µg/mL (≈ 14.8 µM), the IC50 stood at 13.1 µg/mL (≈ 39.7 µM) and the result was active.

With `CNCCc1ccccn1`, the IC50 is above 20 µg/mL and the outcome was inactive.

Take `C[C@H]1[C@H]2CC[C@H]3[C@@H]4CC=C5C[C@@H](N(C)C)CC[C@]5(C)[C@H]4CC[C@]23CN1C`: the half-inhibitory concentration (IC50) was above 20 µg/mL and the molecule was classed as inactive.

For `COc1ccc2cc1Oc1ccc(cc1)C[C@H]1c3cc(c(OC)cc3CCN1C)Oc1c(OC)c(OC)cc3c1[C@H](C2)N(C)CC3`, the CC50 is above 6 µg/mL, the IC50 was above 20 µg/mL and the result was inactive.

Consider `COc1ccc(C(=O)c2ccccc2O)c(O)c1`, for which the IC50 was above 20 µg/mL and the call was inactive.

As to `CCC(=O)OCC(=O)[C@@]1(OC(=O)CC)[C@@H](C)C[C@H]2[C@@H]3CCC4=CC(=O)C=C[C@]4(C)[C@@]3(Cl)[C@@H](O)C[C@@]21C`, the IC50 is above 20 µg/mL and the molecule was called inactive.

Regarding `C[N+](C)(CCOc1ccccc1)Cc1ccccc1`, the IC50 is above 20 µg/mL and the molecule was called inactive.

Regarding `CCC(=O)O[C@@H]1CC(=O)O[C@H](C)C/C=C/C=C/[C@@H](O)[C@H](C)C[C@H](CC=O)[C@H](O[C@@H]2O[C@H](C)[C@@H](O[C@H]3C[C@@](C)(O)[C@@H](OC(=O)CC)[C@H](C)O3)[C@H](N(C)C)[C@H]2O)[C@H]1OC`, the IC50 is above 20 µg/mL and the molecule was called inactive.

`C[C@H](CCC(=O)O)[C@H]1CC[C@H]2[C@@H]3[C@H](O)C[C@@H]4C[C@H](O)CC[C@]4(C)[C@H]3CC[C@]12C`: the IC50 was above 20 µg/mL and the molecule was called inactive.

In the case of `NC(=O)N/N=C/c1ccc([N+](=O)[O-])o1`, the CC50 was above 6 µg/mL, the 50% inhibitory concentration (IC50) was found to be 11.5 µg/mL (≈ 58 µM) and the molecule was classed as active.

`C[C@@H]1CC[C@@]2(NC1)O[C@H]1C[C@H]3[C@@H]4CC=C5C[C@@H](O)CC[C@]5(C)[C@H]4CC[C@]3(C)[C@H]1[C@@H]2C`: the IC50 is above 20 µg/mL and the molecule was classed as inactive.

For the molecule `CC[C@H]1OC(=O)[C@H](C)[C@@H](O[C@H]2C[C@@](C)(OC)[C@@H](O)[C@H](C)O2)[C@H](C)[C@@H](O[C@@H]2O[C@H](C)C[C@H](N(C)C)[C@H]2O)[C@](C)(O)C[C@@H](C)[C@@H]2N[C@@H](COCCOC)O[C@H]([C@H]2C)[C@]1(C)O`, the IC50 worked out at 1.33 µg/mL (≈ 1.59 µM) and the outcome was active.

Take `CC[C@H]1CN2CCc3cc(OC)c(OC)cc3[C@@H]2C[C@@H]1C[C@H]1NCCc2cc(O)c(OC)cc21`: the CC50 is below 0.023 µg/mL, the IC50 was above 20 µg/mL and the result was inactive.

In the case of `Cc1onc(-c2ccccc2Cl)c1C(=O)N[C@@H]1C(=O)N2[C@@H]1SC(C)(C)[C@@H]2C(=O)O`, the IC50 was above 20 µg/mL and the outcome was inactive.

For `C=C[C@]12CN(C)[C@@H]3[C@H]4COC(CC41)[C@]1(C(=O)Nc4ccccc41)[C@@H]32`, the IC50 was above 20 µg/mL and the outcome was inactive.

As for `CC(C)(C)C(=O)OCOC(=O)[C@@H]1N2C(=O)[C@@H](NC(=O)[C@H](N)c3ccccc3)[C@H]2SC1(C)C`, the IC50 is above 20 µg/mL and the outcome was inactive.

As for `CN1CCC(=C2c3ccccc3C=Cc3ccccc32)CC1`, the CC50 is above 6 µg/mL, the IC50 was above 18.3 µg/mL and the outcome was active.

In the case of `CC[C@H]1OC(=O)[C@H](C)[C@@H](O[C@H]2C[C@@](C)(OC)[C@@H](O)[C@H](C)O2)[C@H](C)[C@@H](O[C@@H]2O[C@H](C)C[C@H](N(C)C)[C@H]2O)[C@](C)(O)C[C@@H](C)C(=O)[C@H](C)[C@@H](O)[C@]1(C)O`, the IC50 came to 1.7 µg/mL (≈ 2.32 µM) and the molecule was classed as active.

`COc1ccc2c(c1)N(C[C@H](C)CN(C)C)c1ccccc1S2`: the CC50 is above 6 µg/mL, the IC50 was above 20 µg/mL and the molecule was classed as inactive.

As for `Cn1cnc([N+](=O)[O-])c1Sc1ncnc2nc[nH]c12`, the CC50 is above 6 µg/mL, the IC50 is 13.1 µg/mL (≈ 47.2 µM) and the molecule was classed as active.

Take `CN1CCc2c(c3ccccc3n2Cc2ccccc2)C1`: the IC50 is above 20 µg/mL and the molecule was classed as inactive.

On to `CC1(C)S[C@@H]2[C@H](NC(=O)[C@H](N)c3ccccc3)C(=O)N2[C@H]1C(=O)OC1OC(=O)c2ccccc21` (stereo partly specified), for which the IC50 is above 20 µg/mL and the result was inactive.

`O=S(=O)(O)c1cc(O)ccc1O`: the IC50 was above 20 µg/mL and the molecule was classed as inactive.

As for `C[N+]1(C)C[C@@H](O)C[C@H]1C(=O)[O-]`, the 50% inhibitory concentration (IC50) is above 20 µg/mL and the outcome was inactive.

In the case of `CCCc1ncc(C[n+]2ccccc2C)c(N)n1`, the IC50 was above 20 µg/mL and the molecule was called inactive.

Turning to `CC(C)(C)NCC(O)COc1ccccc1C1CCCC1` (stereo unspecified), the IC50 is above 20 µg/mL and the result was inactive.

Take `CCN1CCC[C@H]1CNC(=O)c1c(OC)ccc(Br)c1OC`: the IC50 is above 20 µg/mL and the outcome was inactive.

For `CN(C)CCn1nnnc1SCC1=C(C(=O)O)N2C(=O)[C@@H](NC(=O)Cc3csc(N)n3)[C@H]2SC1`, the IC50 is above 20 µg/mL and the molecule was called inactive.

As for `C=C(C)[C@@H]1C2C(=O)O[C@H]1[C@H]1OC(=O)[C@@]34OC3C[C@]2(O)[C@@]14C` (stereo partly specified), the IC50 is above 20 µg/mL and the result was inactive.

Regarding `NC[C@@H]1O[C@H](O[C@H]2[C@@H](O)[C@H](O[C@@H]3[C@@H](O)[C@H](N)C[C@H](N)[C@H]3OC3O[C@H](CO)[C@@H](O)[C@H](O)[C@H]3N)O[C@@H]2CO)[C@H](N)[C@@H](O)[C@@H]1O` (stereo partly specified), the IC50 turned out to be 19.8 µg/mL (≈ 32.1 µM) and the result was active.

Take `Cc1c(N)c(=O)n(-c2ccccc2)n1C`: the IC50 is above 20 µg/mL and the call was inactive.

As for `CC(=O)Oc1ccccc1C(=O)Oc1ccccc1C(=O)O`, the IC50 is above 20 µg/mL and the molecule was classed as inactive.

For the molecule `CN1CCC(=C2c3ccccc3Sc3ccccc32)CC1`, the IC50 was found to be 18 µg/mL (≈ 61.5 µM) and the call was active.

With `CC(C)(C)CC(C)(C)c1ccc(OCOCCOCCO)c(Cc2cc(C(C)(C)CC(C)(C)C)cc(Cc3cc(C(C)(C)CC(C)(C)C)ccc3OCOCCOCCO)c2OCOCCOCCO)c1`, the IC50 was above 20 µg/mL and the molecule was called inactive.

Source of the values: PubChem BioAssay AID1332 (Southern Research Institute, 2008).
